Test results taken from PubChem BioAssay (NCI).
Compounds without any hit were thinned out: in the full panel of roughly 79,000, 15% have a hit. Active and inactive are the calls of the source. Cut-off read from the data, not from the text of the source: active = growth inhibition above about 70%; inactive = the rest.

Tests used:
[1] = NCI Yeast Anticancer Drug Screen. Data for the rad52 strain (AID 147);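 note: 0% = growth of vehicle-treated control cultures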; details: S. cerevisiae rad52 mutant growth inhibition, hits give high values
Method in brief: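 The repair-mutant yeast strain was incubated with compounds, then growth was read and inhibition derived relative to vehicle.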

[2] = NCI Yeast Anticancer Drug Screen. Data for the wt1 strain (AID 149);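 note: 0% = growth of vehicle-treated wt1 cultures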; details: S. cerevisiae wt1 strain (SPY 50644) growth inhibition, hits give high values
Method in brief: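 wt1 strain grown with compound or vehicle; inhibition taken from the growth difference.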

[3] = NCI Yeast Anticancer Drug Screen. Data for the rad50EPP+ strain (AID 151);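 note: 0% = growth of vehicle-treated control cultures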; details: S. cerevisiae rad50 mutant strain, hits give high values
Method in brief: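 Vehicle-normalised growth inhibition; rad50EPP+ yeast strain, altered in DNA damage repair, compound-treated.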

[4] = NCI Yeast Anticancer Drug Screen. Data for the mgt1 strain (AID 153); details: S. cerevisiae mgt1 mutant growth inhibition, hits give high values
Method in brief: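 Vehicle-normalized growth inhibition is determined in mgt1 yeast, a strain selected for a defined alteration in DNA repair or cell cycle control.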

[5] = NCI Yeast Anticancer Drug Screen. Data for the rad50 strain (AID 155);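 note: 0% = growth of vehicle-only cultures of the same strain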; details: S. cerevisiae rad50 strain growth inhibition, hits give high values
Method in brief: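 DNA repair mutant yeast, compound exposure, growth read-out; inhibition is taken relative to vehicle.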

[6] = NCI Yeast Anticancer Drug Screen. Data for the mec2-1 strain (AID 157); details: S. cerevisiae mec2-1 strain, hits give high values
Method in brief: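 Mutant yeast (mec2-1) grown with compound; growth inhibition relative to vehicle control reported.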

[7] = NCI Yeast Anticancer Drug Screen. Data for the rad14 strain (AID 159);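 note: 0% = growth of vehicle-treated control cultures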; details: S. cerevisiae rad14 strain growth inhibition, hits give high values
Method in brief: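 DNA repair-defective yeast, compound-exposed; % growth inhibition derived by comparison with vehicle-treated controls.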

[8] = NCI Yeast Anticancer Drug Screen. Data for the sgs1 mgt1 strain (AID 161);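 note: 0% = growth of cultures given vehicle only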; details: S. cerevisiae sgs1 mgt1 strain, hits give high values
Method in brief: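 Yeast cells carrying a defined DNA-repair defect were exposed to test compounds. Growth inhibition was measured relative to vehicle-treated controls.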

[9] = NCI Yeast Anticancer Drug Screen. Data for the CLN2oe strain (AID 163);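 note: 0% = growth of vehicle-only control cultures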; details: S. cerevisiae CLN2oe strain, hits give high values
Method in brief: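 Compounds are applied to yeast harbouring a defined cell-cycle control change; reduced growth compared with vehicle-treated controls gives the value.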

[10] = NCI Yeast Anticancer Drug Screen. Data for the cln2 rad14 strain (AID 165);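 note: 0% = growth equal to vehicle treated cultures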; details: S. cerevisiae cln2 rad14 strain, hits give high values
Method in brief: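 Readout is yeast growth inhibition versus vehicle-treated controls, using a strain with cln2 and rad14 alterations exposed to compound.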

[11] = NCI Yeast Anticancer Drug Screen. Data for the bub3 strain (AID 167); details: S. cerevisiae bub3 mutant strain, hits give high values
Method in brief: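 In this screen, a yeast mutant lacking normal mitotic checkpoint function is challenged with compound. Relative growth versus vehicle gives the inhibition value.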

[12] = NCI Yeast Anticancer Drug Screen. Data for the mlh1 strain (AID 171);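 note: 0% = growth of vehicle-treated control cultures of the same strain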; details: S. cerevisiae mlh1 strain growth inhibition, hits give high values
Method in brief: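 Measured: yeast growth. Reference: vehicle-treated controls. Organism: strain with a defined alteration affecting DNA damage repair or cell cycle control, treated with compound.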

[13] = NCI Yeast Anticancer Drug Screen. Data for the sgs1 strain (AID 173);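 note: 0% = growth of vehicle-only control cultures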; details: S. cerevisiae sgs1 mutant, hits give high values
Method in brief: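 Each compound was added to cultures of the altered yeast strain. Growth was recorded, and inhibition was derived by comparison with vehicle controls.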

[14] = NCI Yeast Anticancer Drug Screen. Data for the mlh1 rad18 strain (AID 175); details: S. cerevisiae mlh1 rad18 strain growth inhibition, hits give high values
Method in brief: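 Genetically defined yeast (DNA repair-deficient) exposed to compounds; growth inhibition determined relative to vehicle.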

[15] = NCI Yeast Anticancer Drug Screen. Data for the wt2 strain (AID 169);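 note: 0% = growth of vehicle-treated yeast cultures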; details: S. cerevisiae wt2 strain growth inhibition, hits give high values
Method in brief: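 Against vehicle-treated controls, the growth of yeast exposed to each compound was compared, and the inhibition was recorded.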

[16] = at 5.0 µM (retest, dose inferred, filed as 0.5)
[17] = at 50.0 µM (retest, dose inferred, filed as 5.0)

Measured: growth inhibition

CC(C)(C)c1cc([N+](=O)[O-])cc([N+](=O)[O-])c1O
inactive: [1]; at 1.2 µM -11% | [1]; at 3.7 µM -17% | [1]; at 11.0 µM -1% | [1]; at 33.0 µM 17% | [1]; at 100.0 µM 33% | [2]; at 1.2 µM -16% | [2]; at 3.7 µM -23% | [2]; at 11.0 µM -7% | [2]; at 33.0 µM 12% | [2]; at 100.0 µM 38% | [3]; at 1.2 µM -54% | [3]; at 3.7 µM -54% | [3]; at 11.0 µM -44% | [3]; at 33.0 µM -25% | [3]; at 100.0 µM -13% | [4]; at 1.2 µM -52% | [4]; at 3.7 µM -34% | [4]; at 11.0 µM 21% | [4]; at 33.0 µM -11% | [4]; at 100.0 µM 43% | [5]; at 1.2 µM -24% | [5]; at 3.7 µM -26% | [5]; [16] 46% | [5]; at 11.0 µM -5% | [5]; at 33.0 µM 1% | [5]; at 100.0 µM 22% | [6]; at 1.2 µM -61% | [6]; at 3.7 µM -47% | [6]; [16] 66% | [6]; at 11.0 µM -25% | [6]; at 33.0 µM -8% | [6]; at 100.0 µM 7% | [7]; at 1.2 µM -19% | [7]; at 3.7 µM -12% | [7]; at 11.0 µM 6% | [7]; at 33.0 µM 26% | [7]; at 100.0 µM 29% | [8]; [16] 0% | [8]; [17] 38% | [9]; at 1.2 µM 9% | [9]; at 3.7 µM 1% | [9]; at 11.0 µM 12% | [9]; at 33.0 µM 25% | [9]; at 100.0 µM 28% | [10]; [16] 46% | [10]; [17] 21% | [11]; at 1.2 µM -17% | [11]; at 3.7 µM -15% | [11]; [16] -13% | [11]; at 11.0 µM -2% | [11]; at 33.0 µM 9% | [11]; [17] 39% | [11]; at 50.0 µM 68.6% | [11]; at 100.0 µM 21% | [12]; at 1.2 µM -38% | [12]; at 3.7 µM -33% | [12]; at 11.0 µM -4% | [12]; at 33.0 µM 10% | [12]; at 100.0 µM 42% | [13]; at 1.2 µM -20% | [13]; at 3.7 µM -8% | [13]; at 11.0 µM 15% | [13]; at 33.0 µM 40% | [13]; at 100.0 µM 46% | [14]; [16] 50% | [14]; at 50.0 µM 67.7%
active: [5]; [17] 100% | [5]; at 50.0 µM 78.8% | [6]; [17] 99% | [6]; at 50.0 µM 72.2% | [8]; at 50.0 µM 84.3% | [10]; at 50.0 µM 73.4% | [14]; [17] 100%

C[C@]12CCC3[C@@H](CC[C@@H]4c5nonc5CC[C@]34C)C1CCC2=O (stereo partly specified)
active: [1]; at 33.0 µM 82% | [1]; at 100.0 µM 85% | [4]; at 33.0 µM 84% | [4]; at 100.0 µM 90% | [5]; at 33.0 µM 80% | [5]; at 50.0 µM 87.3% | [5]; at 100.0 µM 87% | [6]; at 100.0 µM 79% | [7]; at 33.0 µM 87% | [7]; at 100.0 µM 90% | [8]; at 50.0 µM 87.6% | [11]; at 50.0 µM 78.2% | [11]; at 100.0 µM 72% | [15]; at 33.0 µM 83% | [15]; at 100.0 µM 83% | [13]; at 33.0 µM 92% | [13]; at 100.0 µM 93% | [14]; at 50.0 µM 80.8%
inactive: [1]; at 1.2 µM 13% | [1]; at 3.7 µM 22% | [1]; at 11.0 µM 52% | [2]; at 1.2 µM 0% | [2]; at 3.7 µM -1% | [2]; at 11.0 µM 8% | [2]; at 33.0 µM 38% | [2]; at 100.0 µM 65% | [3]; at 1.2 µM 4% | [3]; at 3.7 µM 7% | [3]; at 11.0 µM 16% | [3]; at 33.0 µM 29% | [3]; at 100.0 µM 24% | [4]; at 1.2 µM 20% | [4]; at 3.7 µM 29% | [4]; at 11.0 µM 52% | [5]; at 1.2 µM 14% | [5]; at 3.7 µM 18% | [5]; [16] 27% | [5]; at 11.0 µM 65% | [5]; [17] 67% | [6]; at 1.2 µM 6% | [6]; at 3.7 µM 3% | [6]; [16] 15% | [6]; at 11.0 µM 29% | [6]; at 33.0 µM 54% | [6]; [17] -11% | [6]; at 50.0 µM 47.6% | [7]; at 1.2 µM 40% | [7]; at 3.7 µM 40% | [7]; at 11.0 µM 55% | [8]; [16] 33% | [8]; [17] 69% | [9]; at 1.2 µM 38% | [9]; at 3.7 µM 41% | [9]; at 11.0 µM 48% | [9]; at 33.0 µM 47% | [9]; at 100.0 µM 51% | [10]; [16] 39% | [10]; [17] 54% | [10]; at 50.0 µM 67.7% | [11]; at 1.2 µM 16% | [11]; at 3.7 µM 19% | [11]; [16] -11% | [11]; at 11.0 µM 38% | [11]; at 33.0 µM 61% | [11]; [17] 59% | [15]; at 1.2 µM 3% | [15]; at 3.7 µM 2% | [15]; at 11.0 µM 32% | [13]; at 1.2 µM 19% | [13]; at 3.7 µM 26% | [13]; at 11.0 µM 66% | [14]; [16] 37% | [14]; [17] 63%
